TDP1 cell noCPT: qHTS for Inhibitors of human tyrosyl-DNA phosphodiesterase 1 (TDP1): qHTS in cells in absence of CPT; DT40 Tdp1-/- hTDP1 cells, no CPT, ATP luminescence, 48 h; Potency, µM (series often up to 46.2 µM), for inactives: top-dose activity change, negative = growth inhibition, most hits filed as inhibitors; 420,000 compounds, 15% hits; further: on the % scale 0 is the no-effect control and ±100 the full control effect; nearly all actives have a fitted effect of over 55% in size
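Camptothecin absent (DMSO only). Human TDP1-complemented DT40 knockout cells, 400 cells/well, 37 °C for minimum 48 hr; ATP measured via CellTiter-Glo, 30 min dark incubation, luminescence.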
ClpP mod: qHTS Assay for Activators of ClpP | Potency, µM (doses to about 57.5 µM), inactives show top-dose activity change, negative = active | purified B. subtilis ClpP, FRET peptide cleavage, 20 min | 340,000 compounds, 1.9% hits | ATP-dependent Clp protease proteolytic subunit (Bacillus subtilis (strain 168)), P80244 | AID 651965, 2013; active means well fitted falling curve with a large enough effect; inconclusive means small, poorly fitted or top-dose-only effect; inactive means no such curve, though single readings can be large or run the other way; further: the source files actives as falling curves though it sought activators and does not explain the sign; nearly all actives have a fitted effect of over 65% in size
Target sequence (P80244 whole entry, looked up): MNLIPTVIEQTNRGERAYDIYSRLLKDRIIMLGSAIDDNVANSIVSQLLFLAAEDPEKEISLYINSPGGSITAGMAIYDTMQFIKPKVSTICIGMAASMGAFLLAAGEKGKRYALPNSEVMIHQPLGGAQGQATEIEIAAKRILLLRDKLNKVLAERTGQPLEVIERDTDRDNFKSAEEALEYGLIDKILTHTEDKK
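FRET quenching reversal measured ClpP activation: 10 microg/mL B. subtilis ClpP at pH 8 with the FRET-FV decapeptide, read at 430 nm after 320 nm excitation. The 20-min minus 0-min signal was scaled between DMSO/no-enzyme wells and ADEP (5.8 microM final).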
TDP1 block: blocks human tyrosyl-DNA phosphodiesterase 1; Q9NUW8; recombinant TDP1, AlphaScreen DNA substrate cleavage; Potency, µM (top dose mostly 130 µM), without a hit: top-dose activity change, negative = inhibition, most hits filed as inhibitors; 350,000 compounds, 0.28% hits; further: on the % scale 0 is the no-effect control and ±100 the full control effect; nearly all actives have a fitted effect of over 40% in size
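Compounds were preincubated with Tdp1 (1 nM final) for 15 min at room temperature before substrate (15 nM final) started a 5 min reaction; beads (10 ug/ml final) were then added for 10 min before AlphaScreen detection.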
TDP1 cell CPT: growth inhibition of DT40 Tdp1-/-;hTDP1 cells with camptothecin (screen for TDP1 inhibitors) | chicken DT40 Tdp1-/-;hTDP1 cells + 20 nM CPT, ATP luminescence, 48 h | Potency, µM (doses to about 46.2 µM), inactives show at the highest dose activity change, negative = growth inhibition, actives largely listed as inhibitors | 420,000 compounds, 12% hits | AID 686979; further: on the % scale 0 is the no-effect control and ±100 the full control effect; nearly all actives have a fitted effect of over 55% in size
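Chicken DT40 Tdp1-/- cells stably complemented with human TDP1 were seeded at 400 cells/well in medium containing 20 nM camptothecin, exposed to pin-transferred compounds, and grown at 37 °C for at least 48 hr. Viability was read as ATP luminescence.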
The depositor's hits bear a star; [ ] = another dose, or the depositor's remark. Only some compounds are listed: those with a hit (about 17% of all), similar ones and a draw of the others. Unless noted, the call rests on the fitted dose curve; in most records, active means well fitted curve in the direction sought with a large enough effect; inconclusive means small, poorly fitted or top-dose-only effect, or another doubt; inactive means no such curve, though single readings can be large; an effect the other way counts as inactive or inconclusive. Potency means the concentration at half of the fitted maximal effect.

Screening COc1ccccc1N1C(=O)S/C(=C\c2cc(C)n(C)c2C)C1=O returned TDP1 cell noCPT inconclusive, ClpP mod -5%, TDP1 block 5% and TDP1 cell CPT inconclusive.
Screening COc1ccc(-c2coc3cc(O[C@@H]4O[C@H](CO)[C@@H](O)[C@H](O)[C@H]4O)ccc3c2=O)cc1 returned TDP1 cell noCPT -17%, ClpP mod -1%, TDP1 block -5% and TDP1 cell CPT -3%.
COc1ccccc1NC(=O)N(C)C[C@@H]1OCc2cnnn2CCCC(=O)N([C@H](C)CO)C[C@@H]1C was read as TDP1 cell noCPT -10%, ClpP mod 1% and TDP1 cell CPT 4%.
`O=C(NCCCN1CCOCC1)C(=O)N/N=C/c1c2ccccc2cc2ccccc12` gave TDP1 cell noCPT 21µM*, ClpP mod 2%, TDP1 block 6% and TDP1 cell CPT inconclusive.
Cc1cccc(NC(=O)c2cccc(N3C(=O)CCC3=O)c2)c1 was read as TDP1 cell noCPT 18%, ClpP mod 0%, TDP1 block 0% and TDP1 cell CPT -7%.
COC(C[C@@H](O)CC(=O)COCc1ccccc1)OC was read as TDP1 cell noCPT 13%, ClpP mod -2%, TDP1 block 4% and TDP1 cell CPT -5%.
For CCOc1ccccc1NC(=O)c1nnn(CC(=O)Nc2ccc3c(c2)OCO3)c1N the results were TDP1 cell noCPT 11%, ClpP mod -15%, TDP1 block -3% and TDP1 cell CPT 0%.
CC1(C)Cc2c(c(-c3ccco3)nc3sc4c(NCCO)ncnc4c23)CO1 was read as TDP1 cell noCPT 9.2µM*, ClpP mod 4%, TDP1 block -2% and TDP1 cell CPT 23µM*.
CN(CC(=O)N1CCN(c2ccccn2)CC1)S(=O)(=O)c1ccccc1 was read as TDP1 cell noCPT -6%, ClpP mod 32µM*, TDP1 block 0% and TDP1 cell CPT 17%.
`O=C(Cc1ccccc1)N1CCN(c2ncccn2)CC1` gave TDP1 cell noCPT 2%, ClpP mod -8%, TDP1 block 3% and TDP1 cell CPT 12%.
For Cn1c(=O)[nH]c(=O)c2c1nc(CN1CCN(c3cccc(Cl)c3)CC1)n2CCCc1ccccc1 the results were TDP1 cell noCPT inconclusive, ClpP mod 0%, TDP1 block 0% and TDP1 cell CPT inconclusive.
`CCc1c(C)sc2nc3c(C(=O)N4CCOCC4)cc(C(=O)c4cc(F)ccc4O)cn3c(=O)c12` gave TDP1 cell noCPT 16µM*, TDP1 block 5% and TDP1 cell CPT 23µM*.
CC(C)Cc1nc2cc(NS(=O)(=O)N(C)C)cc(C(=O)N3CCOCC3)c2n1C was read as TDP1 cell noCPT 3% and TDP1 cell CPT 8%[9.04 µM].
For Cc1ccc2c(c1)N(C(=O)CCC(=O)N1CCN(c3ccccn3)CC1)CCO2 the results were TDP1 cell noCPT -23%, ClpP mod 4% and TDP1 cell CPT -11%.
Cc1cc(N2CCOCC2)nc2ccc(NC(=O)CCC(=O)N3CCN(c4cccc(C(F)(F)F)c4)CC3)cc12 was read as TDP1 cell noCPT 2.1µM*, TDP1 block 5% and TDP1 cell CPT 4.1µM*.
For O=C(c1ccc(CSc2nc3ccncc3n2Cc2ccccc2F)cc1)N1CCCCCC1 the results were TDP1 cell noCPT 26µM*, ClpP mod -6%, TDP1 block 4% and TDP1 cell CPT inconclusive.
COc1cccc(-c2cc(=O)c3cc(NC(C)=O)ccc3[nH]2)c1 was read as TDP1 cell noCPT 16µM*, ClpP mod 4%, TDP1 block 4% and TDP1 cell CPT inconclusive.
For CC(C)(C)OC(=O)C[C@@H]1C/C=C\C[C@H](CC(=O)N[C@@H](CO)Cc2ccccc2)C(=O)N[C@H](C(C)(C)C)COC1=O the results were TDP1 cell noCPT 18µM*, ClpP mod 1%, TDP1 block 1% and TDP1 cell CPT 21µM*.
`Cc1cc(C)c(C(=O)COC(=O)C2CCN(c3ccc(C(F)(F)F)cn3)CC2)cc1C` gave TDP1 cell noCPT inconclusive, ClpP mod -11% and TDP1 cell CPT inconclusive.
`Cc1ccccc1C(=O)Nc1cccc(-c2cn3cccnc3n2)c1` gave TDP1 cell noCPT inconclusive, ClpP mod 4%, TDP1 block 5% and TDP1 cell CPT inconclusive.
For CSc1cccc(NC(=O)CN(C)S(=O)(=O)c2ccc(C)cc2)c1 the results were TDP1 cell noCPT 16µM*, ClpP mod 1%, TDP1 block 7% and TDP1 cell CPT inconclusive.
Screening COc1cc(/C=N/NC(=O)COc2ccc(C)cc2)ccc1OC(=O)c1cccs1 returned TDP1 cell noCPT 26µM*, ClpP mod 0%, TDP1 block 2% and TDP1 cell CPT inconclusive.
Cc1cccc2c(N=NC(=O)c3ccc(NS(=O)(=O)c4cccs4)cc3)c(O)[nH]c12 was read as TDP1 cell noCPT inconclusive, ClpP mod 0%, TDP1 block 50µM* and TDP1 cell CPT inconclusive.
CCCNC(=O)OC[C@@H]1O[C@H](CCO/N=C(\C)CCN2CCc3nc(CC)c(CC)cc3C2)C=C[C@@H]1Oc1ccc(OC)cc1 was read as TDP1 block 9%[21 µM].
For CC(=O)Oc1c(C)c2c3c(c1OC(C)=O)[C@@H](C)CC[C@@H]3[C@@H](C)C[C@H]2C=C(C)C the results were TDP1 cell noCPT inconclusive, ClpP mod 0%, TDP1 block 1% and TDP1 cell CPT inconclusive.
Cc1ccc(S(=O)(=O)Nc2ccc3c4c(cccc24)CC3)c(C)c1 was read as TDP1 cell noCPT 13µM*, ClpP mod 0% and TDP1 cell CPT 15µM*.
For O=C(CSc1ncnc2c1oc1ccccc12)N1CCN(c2ccccc2)CC1 the results were TDP1 cell noCPT 29µM*, ClpP mod -7% and TDP1 cell CPT inconclusive.
Screening Nc1nc2ccccc2n1CCOc1ccc(Cl)cc1 returned TDP1 cell noCPT inconclusive, ClpP mod -1% and TDP1 cell CPT inconclusive.
`CC(C)Oc1ccc(CNC(=O)c2cccc(NC(=O)c3nsc4ccccc34)c2)cc1` gave TDP1 cell noCPT 9.2µM*, ClpP mod -29%, TDP1 block 3% and TDP1 cell CPT 4.6µM*.
For c1cncc(CN2CCN(c3cc(-c4cnc5ccccc5c4)nc4ccnn34)CC2)c1 the results were TDP1 cell noCPT -29%, ClpP mod -1% and TDP1 cell CPT inconclusive.
For COc1ccc(OCc2cc(C(=O)NCc3nc(C)cs3)no2)c(Cl)c1 the results were TDP1 cell noCPT inconclusive, ClpP mod 14%, TDP1 block 4% and TDP1 cell CPT inconclusive.
CN1C(=O)c2c(sc3c2CCCC3)NC1c1ccccc1O (centres undefined) was read as TDP1 block 9%.

Assay outcomes as filed in PubChem BioAssay.
